Hits are enriched below; roughly 3.2% of the tested compounds scored in any of these assays.
GSIS activator: GLuc luminescence reporter in INS-1E cells, primary screen for activators of glucose-dependent secretion of insulin; hit rate 0.61% among 370,000; INS-1E GLuc reporter insulin secretion, 2-3 h; activation, % at 16.6 µM;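 active = lowest replicate activation of at least 40%, so every replicate reaches that level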;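 also: 0% = median of neutral control wells and 100% = median of IBMX positive control wells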
CaV13 ICDI inh: Primary screen for inhibitors of IQ motif and Ca2+-dependent inactivation inhibitor domain binding in CACNA1D, Förster resonance energy transfer in living cells, …; HEK cells, CFP/YFP FRET ICDI-IQ, plate reader, 10 min; percent FRET-ratio fall versus neutral wells; inhibition, % at 12.3 µM; hit rate 0.098% among 340,000; AID 743397;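 active = mean replicate inhibition of at least 30% and at least 1% of replicates passing that level; inconclusive = only one of the two criteria is met; inactive = neither criterion is met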;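 also: 0% = median of the neutral control wells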
rRNA inh HTS: reduced GFP signal of wild-type E. coli, primary screen, bacterial rRNA inhibitor project, GFP/RFP fluorescence, OD600, single point; GFP signal change (wild-type ribosome), % (concentration not given with the values); hit rate 1.6% among 350,000; E. coli WT GFP vs humanized-ribosome RFP mutants, 24 h; active compounds read low; DMSO median 0, no signal -100;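 active = significant combined selectivity score with lowered wild-type GFP, culture density cut under 30%, mutant RFP and density less affected; inactive = any of these conditions unmet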
ERAP1 HTS inh: human ERAP1 aminopeptidase inhibitors, primary screen, biochemical, single point, plate reader; recombinant ERAP1, Leu-AMC fluorescence, 60 min; AID 652197, 2013; hit rate 0.15% among 340,000; Endoplasmic reticulum aminopeptidase 1 (Homo sapiens), Q9NZ08; inhibition, % at 10.7 µM;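 active = mean replicate inhibition of at least 30%, or all replicates individually reaching that 30% level; inactive = mean below 30% and not every replicate reaching it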;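 also: 0% = neutral control wells and 100% = L-leucinethiol positive control wells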
Target sequence (Q9NZ08 whole entry, looked up): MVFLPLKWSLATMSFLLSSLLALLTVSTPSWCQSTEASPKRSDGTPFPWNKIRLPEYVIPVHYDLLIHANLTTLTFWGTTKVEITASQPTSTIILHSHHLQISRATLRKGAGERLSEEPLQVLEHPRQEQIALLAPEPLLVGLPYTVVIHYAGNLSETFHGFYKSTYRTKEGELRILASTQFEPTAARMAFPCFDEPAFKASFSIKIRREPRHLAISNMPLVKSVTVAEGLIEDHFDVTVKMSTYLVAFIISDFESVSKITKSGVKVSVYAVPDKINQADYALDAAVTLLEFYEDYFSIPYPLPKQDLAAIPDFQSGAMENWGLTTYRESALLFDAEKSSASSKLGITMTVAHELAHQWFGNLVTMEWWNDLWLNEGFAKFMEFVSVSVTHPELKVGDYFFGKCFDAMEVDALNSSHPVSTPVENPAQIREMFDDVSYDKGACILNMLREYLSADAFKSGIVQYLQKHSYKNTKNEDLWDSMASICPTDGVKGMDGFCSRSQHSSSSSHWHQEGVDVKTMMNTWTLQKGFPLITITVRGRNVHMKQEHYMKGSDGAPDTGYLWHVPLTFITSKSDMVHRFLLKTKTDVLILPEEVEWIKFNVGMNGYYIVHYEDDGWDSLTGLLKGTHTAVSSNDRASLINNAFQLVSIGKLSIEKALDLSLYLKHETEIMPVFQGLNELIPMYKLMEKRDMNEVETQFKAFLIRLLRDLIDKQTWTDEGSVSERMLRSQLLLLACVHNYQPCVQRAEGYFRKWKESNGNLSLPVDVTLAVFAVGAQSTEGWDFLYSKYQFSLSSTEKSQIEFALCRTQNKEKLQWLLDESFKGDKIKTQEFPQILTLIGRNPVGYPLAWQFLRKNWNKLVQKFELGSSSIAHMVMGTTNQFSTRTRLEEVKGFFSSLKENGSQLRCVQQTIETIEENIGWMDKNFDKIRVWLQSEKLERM
PGC1a acetyl inh: inhibitors of PGC1a acetylation signal, primary screen, cell-based, U2OS, AlphaScreen, inhibitor mode. inhibition, % at 15.6 µM. AlphaScreen anti-acetyl-lysine; with virally co-expressed GCN5 acetyltransferase. hit rate 0.17% among 350,000;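 active = every replicate shows inhibition of at least 40%; inconclusive = mean inhibition at least 40% but some replicate below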;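 also: 0% = neutral control wells and 100% = positive control wells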
DENV2 CPE: inhibitors of DENV2 cytopathic effect, primary screen, cell-based, plate reader, single concentration; DENV2-infected cells, cytopathic effect rescue; CPE inhibition, % at 9.99 µM; hit rate 1.7% among 350,000; in the data active = CPE inhibition above about 20%, passing the limit was not always enough; inconclusive = no clear call, values can overlap the other calls; tested in BHK-21 cells;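 also: 0% = median of neutral control wells and 100% = median of positive control wells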
Numbers without * were called inactive; u = inconclusive; x = no result shown; + = active, no number; ! = not active in a repeat.

SMILES	GSIS activator	CaV13 ICDI inh	rRNA inh HTS	ERAP1 HTS inh	PGC1a acetyl inh	DENV2 CPE
CN(C)CC(=O)N1CC[C@H]2[C@@H]1c1cc(-c3ccccc3F)ccc1N(C)[C@H]2CO	9	x	6	x	-4	22*
O=C(Nc1cc(F)ccc1F)N1CCN(c2ccnc3cc(Cl)ccc23)CC1	-36	-6	-28*	-2	-11	-4
CC(C)(C)c1ccc(OCCC(=O)OCC(=O)NCc2ccccc2)cc1	2	-6	-34*	-3	x	9
CCc1cccc(C)c1N=Cc1c(O)c2ccccc2oc1=O	1	-4	-24*	0	x	-6
CC(C)NC(=O)Nc1ccc2c(c1)C(=O)N(C)C[C@H](C)[C@H](CN(C)S(C)(=O)=O)O2	-12	x	1	x	x	x
COc1cccc(CNC(=O)CCn2c(=O)oc3ccccc32)c1	x	-5	x	x	2	x
CCS(=O)(=O)N1CC2(CN(Cc3cccc(Cl)c3)[C@@H](CO)c3c2c2ccc(OC)cc2n3C)C1	-7	x	-4	-2	4	-9
CC(C)CC#Cc1cnc2c(c1)C(=O)N([C@H](C)CO)C[C@H](C)[C@H](CN(C)C(=O)c1ccccc1F)O2	-15	x	3	-1	-10	0
CCc1ccc(OCc2ccc(C(=O)OC)o2)cc1	-10	-3	-2	0	6	11
Cc1ccc(C(=O)Nc2ccccc2C(=O)O)cc1S(=O)(=O)Nc1ccc(Br)cc1	-11	-16	-36*	-9	0	7
CN(C)C(=O)c1cccc(-c2ccc([C@@H]3[C@@H](C#N)N(C(=O)C4CC4)[C@@H]3CO)cc2)c1	-2	x	-1	-2	5	-8
CC[C@]12c3[nH]c4cc(CCC(=O)N(C)C)ccc4c3CCN1C(=O)[C@@H](CC(=O)NCCc1ccccn1)C[C@@H]2C(=O)N1CCN(C(=O)c2ccco2)CC1	15	-6	2	3	1	35*
Oc1cc2c(cc1O)[C@@H](c1ccccc1)CNCC2	-13	-6	x	-3	-2	-1
Cc1nc2c(-c3ccccc3)c[nH]n2c(=O)c1Cc1ccccc1	-21	-6	-20*	-1	3	4
COc1ccc(CC(=O)NC2CCCCCC2)c(OC)c1	11	-5	2	1	x	64*
COc1ccc(NC(=O)Nc2ccc3c(c2)C(=O)N([C@@H](C)CO)C[C@H](C)[C@H](CN(C)C(=O)Cc2ccccc2)OCCCC[C@@H](C)O3)cc1	-13	x	6	-1	12	0
COc1ccc(-c2nc3c4ccccc4ccn3c2Cc2cccc(Cl)c2)cc1OC	7	-7	-5	-1	-21	76*
COc1ccc(NC(=O)N[C@@H]2CC[C@@H](CC(=O)NC3CCC3)O[C@H]2CO)cc1	27	x	1	0	-3	9
O=C(C[C@H]1CC[C@@H](NC(=O)Nc2ccc(C(F)(F)F)cc2)[C@@H](CO)O1)NCc1ccccn1	-16	x	-4	0	-4	1
CNC[C@@H]1Oc2c(NC(C)=O)cccc2C(=O)N(C)C[C@H]1C	-1	x	2	x	x	x
COc1ccc(N=C2NC(=O)/C(=C\c3ccco3)S2)cc1	8	-1	-13	-3	4	-3
O=C(O)c1ccc(S(=O)(=O)c2ccc3c(c2)C(=O)N(c2ccc(O)cc2)C3=O)cc1	17	-3	-36*	x	5	1
COc1ccc(S(=O)(=O)N2CCCCCC2)cc1NC(=O)Cc1cccc(C(F)(F)F)c1	x	-15	-1	-10	-1	111*
C[C@H](CO)N1C[C@H](C)[C@@H](CN(C)C(=O)CCCN(C)C)OCCCC[C@H](C)Oc2ccc(NC(=O)Nc3ccccc3)cc2C1=O	8	x	0	1	3	-6
COc1cccc(S(=O)(=O)Nc2ccc3c(c2)C(=O)N(C)C[C@H](OC)[C@H](C)CN(Cc2ccccc2F)[C@@H](C)CO3)c1	-8	-5	-18*!	2	3	-7
SMILES	GSIS activator	CaV13 ICDI inh	rRNA inh HTS	ERAP1 HTS inh	PGC1a acetyl inh	DENV2 CPE
CCCC#Cc1ccc2c(c1)[C@@H]1[C@@H](CCN1C(=O)C1CCC1)[C@@H](CO)N2	-15	x	-5	x	x	x
O=C(O)c1cccc(Nc2cc(Cl)c3nonc3c2[N+](=O)[O-])c1	-9	-3	-13	22	x	u
O=C(C1CCCCC1)N1CC2(C1)[C@H](c1ccccc1)[C@@H](CO)N2Cc1nccs1	-10	x	0	-1	4	10
CO[C@@H](CN(C)C(=O)c1ccccc1F)[C@H](C)CN([C@@H](C)CO)S(=O)(=O)c1ccc(Cl)cc1	-7	x	2	-1	-3	-2
Cc1ccc(-c2nc3c(=O)n(-c4ccccc4)c4c(c(=O)n(C)c(=O)n4C)c3o2)cc1	3	-2	-2	x	-4	14
OC[C@@H]1[C@@H](c2ccc(C#CC3CCCC3)cc2)[C@H]2CN(CCC(F)(F)F)CCCCN12	170*	x	-56	6	-57	3
COc1ccc2c3c(n(C)c2c1)[C@@H](CO)N(C(=O)c1cccc(F)c1)CC31CN(C(=O)c2cccc(F)c2)C1	-15	x	-4	3	0	34*
CCC(=O)N1[C@H](CO)[C@@H](c2ccc(-c3cccnc3)cc2)[C@@H]1CN(CC)C(C)=O	4	x	2	0	4	-9
O=[N+]([O-])c1ccccc1S(=O)(=O)Nc1ccc(-c2ccc3nncn3n2)cc1	49*	-6	2	5	x	4
C[C@@H]1CN([C@@H](C)CO)C(=O)c2cc(NC(=O)CCC(F)(F)F)ccc2O[C@@H](C)CCCCO[C@H]1CN(C)C(=O)Nc1cccc2ccccc12	-26	x	1	x	-38	26*
COc1cccc(-c2ccc(NC(=O)C3CCCN(Cc4ccco4)C3)cc2)c1 (stereo not given)	-13	-1	-43	0	7	-7
CC(=O)N[C@H]1C[C@@H]2O[C@@H](CO)CC[C@@H]2O[C@@H]1CCc1ccc(C#CC2(O)CCCC2)cc1	x	x	x	-3	11	17
Cc1noc(C)c1CSCC(=O)Nc1nc2ccccc2s1	5	-2	-23*	4	x	-7
C[C@@H]1CCCCO[C@H](CN(C)CC2CCCCC2)[C@H](C)CN([C@@H](C)CO)C(=O)c2cc(NC(=O)Nc3cccc4ccccc34)ccc2O1	-10	x	-53*	-3	-14	11
O=C1C(Cc2ccccc2)Nc2ncnc(N3CCOCC3)c2N1Cc1ccc(Cl)cc1 (stereo not given)	-1	-4	-21*!	-1	2	-12
Cc1ccc(NS(=O)(=O)c2ccc(C(=O)NCCCN3CCCC3=O)cc2)cc1	-4	-15	2	2	x	103*
